The source of these data is PubChem BioAssay (NCATS).

Values joined by “and” are separate entries in the source; they are usually repeats but may differ in a detail not shown here. Identical values can stand only once. Inconclusive results are not listed. Unmarked numbers belong to inactive results. Active and inactive are the calls of the source. Calls come from the whole dose curve; as a rule, active = well fitted curve in the direction sought with a large enough effect; inconclusive = small, poorly fitted or top-dose-only effect, or another doubt; inactive = no such curve, though single readings can be large; an effect the other way counts as inactive or inconclusive.

One may read the viability as a read-out of living cells in per cent, often relative to untreated cells.

Assay [1] has as its target Cellular tumor antigen p53 (Homo sapiens) (UniProt P04637). The experiment in a line: Primary qHTS for small molecule compounds that upregulate eGFP-tagged delta133p53alpha (in N-terminal) cells. (AID 2060322).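 For activation: cells pre-induced with doxycycline then dosed without doxycycline; series mostly up to about 56 µM; 0% = DMSO vehicle and 100% = reference activator.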 Note: nearly all actives have a fitted effect of over 75% in size. As to conditions: NCI-H358 eGFP-delta133p53alpha fluorescence, 24 h; activation: stronger effect = higher value. Summed up:
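NCI-H358 cells pre-induced 24 h with 10 ng/ml doxycycline for eGFP-delta133p53alpha, plated dox-free and exposed 24 h at 37C to titrated compounds. Fixed, Hoechst-stained; gated GFP peak intensity by laser scanning cytometry, normalized to DMSO (0%) and 57.5 uM 5-azacytidine (100%).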
On the technique in general: In qHTS, concentration-response curves come from the screen itself.

A short description of assay [2]: BET inhibitor-based combinations targeting novel dependencies in MECOM-rearranged (r) AML: SET-2 cell line (AID 2202231).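 For viability: plate controls were DMSO treated cells for no effect and wells without cells for full effect.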 Note: nearly all actives have a fitted effect of over 35% in size. As to conditions: SET-2 AML cells viability, CellTiter-Glo luminescence, 48 h; viability: stronger effect = lower value, concentration not given here. In outline: (§1)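 AML cell lines seeded at 500 cells/well, treated with 11-point dose curves for 48 h. Viability by CellTiter-Glo luminescence, normalised to DMSO and empty wells; activity expressed as AUC and per-cell-line Z-transformed AUC.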
(In general: Cellular ATP, detected with luciferase, serves as a proxy for viable cell number.)

Assay [3] is described as follows: BET inhibitor-based combinations targeting novel dependencies in MECOM-rearranged (r) AML: OCI-AML3 cell line (AID 2202232). Note: nearly all actives have a fitted effect of over 35% in size. As to conditions: Potency: OCI-AML3 viability. Summed up: as §1
Assay [4] can be described thus: BET inhibitor-based combinations targeting novel dependencies in MECOM-rearranged (r) AML: MV-4-11 cell line (AID 2202233). Note: nearly all actives have a fitted effect of over 45% in size. In outline: (§2)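 Cells at 500/well were exposed for 48 hr to MIPE v5.0 drugs as 11-point dose curves. Viability was read by CellTiter-Glo luminescence and normalized to DMSO and empty-well controls. Activity was expressed as AUC and per-cell-line Z-AUC.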

Assay [5] is described as follows: BET inhibitor-based combinations targeting novel dependencies in MECOM-rearranged (r) AML: HNT-34 cell line (AID 2202234). Note: nearly all actives have a fitted effect of over 35% in size. In outline:
as §2

The nature of assay [6]: BET inhibitor-based combinations targeting novel dependencies in MECOM-rearranged (r) AML: UCSD-AML1 cell line (AID 2202235). Note: nearly all actives have a fitted effect of over 40% in size. Summed up:
as §2

Assay [7] can be described thus: BET inhibitor-based combinations targeting novel dependencies in MECOM-rearranged (r) AML: AML-191 cell line (AID 2202236; note: nearly all actives have a fitted effect of over 35% in size). Summed up: as §1
Assay [8] is described as follows: BET inhibitor-based combinations targeting novel dependencies in MECOM-rearranged (r) AML: AML-194 cell line (AID 2202237; note: nearly all actives have a fitted effect of over 40% in size). Summed up:
as §1
Potency is the fitted concentration of half-maximal effect.

Sequence of Cellular tumor antigen p53 (Homo sapiens) (P04637 whole entry, looked up): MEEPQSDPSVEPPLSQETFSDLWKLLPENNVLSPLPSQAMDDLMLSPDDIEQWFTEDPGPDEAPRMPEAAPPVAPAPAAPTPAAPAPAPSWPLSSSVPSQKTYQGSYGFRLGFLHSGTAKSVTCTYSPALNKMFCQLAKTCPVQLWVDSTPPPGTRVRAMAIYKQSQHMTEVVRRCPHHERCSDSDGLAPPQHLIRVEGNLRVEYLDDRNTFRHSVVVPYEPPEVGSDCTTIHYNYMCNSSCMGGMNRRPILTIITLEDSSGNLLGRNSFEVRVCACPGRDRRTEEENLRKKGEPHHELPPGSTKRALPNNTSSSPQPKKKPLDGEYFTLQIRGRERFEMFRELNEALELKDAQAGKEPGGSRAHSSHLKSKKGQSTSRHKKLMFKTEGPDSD

Regarding `CS(=O)(=O)OCCCCOS(C)(=O)=O`, the activation in assay [1] is -9.57%. Further, in assay [2], the viability was 114%. The Potency result in assay [3], in assay [4], in assay [5], in assay [6], in assay [7] and in assay [8] was “inactive” throughout.

Regarding `COc1c(N2CCNC(C)C2)c(F)cc2c(=O)c(C(=O)O)cn(C3CC3)c12` (centres undefined), in assay [1], the activation was 12.6% and 24.5%. The viability in assay [2] was 100%. The Potency entry in assay [3], in assay [4], in assay [5], in assay [6], in assay [7] and in assay [8] was “inactive” in each case.

Turning to `CN(C)CCc1c[nH]c2ccc(CS(=O)(=O)N3CCCC3)cc12`, the activation in assay [1] was -5.58%. Also, the viability in assay [2] was 115%. Also, the Potency result in assay [3], in assay [4], in assay [5], in assay [6], in assay [7] and in assay [8] was “inactive” throughout.

Consider `CNC(=O)c1cc(Oc2ccc(NC(=O)Nc3cc(C(C)(C)C)nn3-c3ccc4ncccc4c3)c(F)c2)ccn1`, for which the Potency is 5360 nM (active) in assay [1]; 18.6 µM (active) in assay [2]; 23500 nM (active) in assay [3]; 46.8 nM (active) in assay [4]; 0.148 µM (active) in assay [5]; 16.6 µM (active) in assay [6]. The Potency in assay [7] and in assay [8] was 20.9 µM (active) throughout.

`OCCN1C[C@H](O)[C@@H](O)[C@H](O)[C@H]1CO`: the activation in assay [1] is -10.9%. Further, in assay [2], the viability was 115%. Also, the Potency entry in assay [3], in assay [4], in assay [5], in assay [6], in assay [7] and in assay [8] was “inactive” throughout.

For the molecule `COc1cccc2c1C(=O)c1c(O)c3c(c(O)c1C2=O)C[C@@](O)(C(=O)CO)C[C@@H]3O[C@H]1C[C@H](N)[C@H](OC2CCCCO2)[C@H](C)O1` (some centres undefined), the activation in assay [1] is 3.12%. In addition, the Potency was 1.32 µM (active) and 833 nM (active) in assay [2]; 186 nM (active) in assay [3]; 18.6 nM (active) and 74.2 nM (active) in assay [4]; 332 nM (active) and 235 nM (active) in assay [5]; 209 nM (active) and 263 nM (active) in assay [6]; 118 nM (active) and 372 nM (active) in assay [7]. Also, the Potency in assay [8] was 332 nM (active) and 296 nM (active).

In the case of `O=C1c2ccccc2-[n+]2ccc3c([nH]c4ccccc43)c21`, the Potency in assay [1] was 15300 nM (active); in assay [2] it was 2.63 µM (active); in assay [3], 1860 nM (active); in assay [4], 1480 nM (active); in assay [5] it was 1.86 µM (active); in assay [6] it was 1.86 µM (active). Besides, the Potency was 1.66 µM (active) in assay [7] and 2.35 µM (active) in assay [8].

With `Nc1ccn([C@@H]2CS[C@H](CO)O2)c(=O)n1`, in assay [1], the activation is -9.96%. Moreover, the viability in assay [2] was 113%. Besides, the Potency result in assay [3], in assay [4], in assay [5], in assay [6], in assay [7] and in assay [8] was “inactive” throughout.

As for `C[C@H]1COc2c(N3CCN(C)CC3)c(F)cc3c(=O)c(C(=O)O)cn1c23`, in assay [1], the activation was -12.8%. Moreover, the viability in assay [2] is 108%. Moreover, the Potency result in assay [3], in assay [4], in assay [5], in assay [6], in assay [7] and in assay [8] was “inactive” throughout.

Regarding `CN1CC(=O)NC1=NC(=O)Nc1cccc(Cl)c1`, the activation in assay [1] is -20.6%. Further, in assay [2], the viability is 111%. Besides, the Potency result in assay [3], in assay [4], in assay [5], in assay [6], in assay [7] and in assay [8] was “inactive” each time.

Regarding `O=c1oc2c(O)c(O)cc3c(=O)oc4c(O)c(O)cc1c4c23`, the activation in assay [1] was -6.69% and -19.7%. Moreover, the viability in assay [2] was 113%. The Potency entry in assay [3], in assay [4], in assay [5], in assay [6], in assay [7] and in assay [8] was “inactive” each time.

Turning to `NCCCC(O)(P(=O)(O)O)P(=O)(O)O`, in assay [1], the activation was 36.7% and -7.88%. The viability in assay [2] is 114%. In addition, the Potency entry in assay [3], in assay [4], in assay [5], in assay [6], in assay [7] and in assay [8] was “inactive” each time.

On to `NC(=O)Nc1cc(-c2ccc(CN3CCOCC3)cc2)sc1C(N)=O`, for which the activation in assay [1] was 3%. Further, the Potency is 10.5 µM (active) in assay [2]; 934 nM (active) in assay [3]; 332 nM (active) in assay [4]; 1.18 µM (active) in assay [5]; 1.32 µM (active) in assay [6]; 2.63 µM (active) in assay [7]. Moreover, the Potency in assay [8] was 0.742 µM (active).

For `CCOC(=O)C=C[C@H](C[C@@H]1CCNC1=O)NC(=O)[C@@H](CC(=O)[C@@H](NC(=O)c1cc(C)on1)C(C)C)Cc1ccc(F)cc1`, in assay [1], the activation was 17.3%. In addition, the viability in assay [2] was 120%. The Potency entry in assay [3], in assay [4], in assay [5], in assay [6], in assay [7] and in assay [8] was “inactive” in each case.

In the case of `O=C(/C=C\n1cnc(-c2cc(C(F)(F)F)cc(C(F)(F)F)c2)n1)NNc1cnccn1`, the activation in assay [1] was 24.8%. The Potency is 0.742 µM (active) in assay [2]; 1180 nM (active) in assay [3]; 525 nM (active) in assay [4]; 0.934 µM (active) in assay [5]; 0.372 µM (active) in assay [6]; 0.468 µM (active) in assay [7]. In assay [8], the Potency was 0.372 µM (active).

Take `OC[C@H]1O[C@@H](O[C@@H]2[C@@H](CO)O[C@](O)(CO)[C@H]2O)[C@H](O)[C@@H](O)[C@H]1O`: the activation in assay [1] is 10%. Moreover, the viability in assay [2] is 108%. For the same molecule, the Potency result in assay [3], in assay [4], in assay [5], in assay [6], in assay [7] and in assay [8] was “inactive” each time.

Take `Cc1nc(-c2ccc(OCC(C)C)c(C#N)c2)sc1C(=O)O`: the activation in assay [1] was 4.32% and -8.37%. Also, the viability in assay [2] was 109%. The Potency result in assay [3], in assay [4], in assay [5], in assay [6], in assay [7] and in assay [8] was “inactive” throughout.

As for `O=C(NC1CCNCC1)c1[nH]ncc1NC(=O)c1c(Cl)cccc1Cl`, the Potency in assay [1] was 685 nM (active); in assay [2], 11.8 µM (active); in assay [3], 1050 nM (active); in assay [4] it was 662 nM (active); in assay [5], 1.05 µM (active); in assay [6], 1.32 µM (active). Moreover, the values for the Potency in assay [7] and in assay [8] were 2.09 µM (active) and 2.63 µM (active), respectively.
